# Tb PYK inh – T. brucei pyruvate kinase inhibition; TbPYK enzyme, Kinase-Glo Plus ATP luminescence, 45 min; Q57TT1; Potency, µM (series often up to 76.8 µM), usual class: inhibitors; 410,000 compounds, 0.12% hits; active means well fitted curve in the direction sought with a large enough effect; inconclusive means small, poorly fitted or top-dose-only effect, or another doubt; inactive means no such curve, though single readings can be large; an effect the other way counts as inactive or inconclusive; further: nearly all actives have a fitted effect of over 50% in size
#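 Activity of T. brucei pyruvate kinase was followed by Kinase-Glo Plus luminescence after the enzyme reacted 45 min at room temperature with 130 uM ADP (final) and substrate. Test compounds were added before ADP at multiple concentrations.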
# Cycloheximide cs – counter-screen for Shiga toxin inhibitors: cycloheximide protein synthesis inhibition; 300,000 compounds, 12% hits; max response, %; cell reporter, cycloheximide protein synthesis inhibition counterscreen; in the data active means max response mostly above about 13%, no sharp cut-off; inactive means mostly below about 14%; further: read at 38.3 µM for the half of the compounds with a filed dose
# SARS PLP yeast – SARS-CoV PLP inhibition in yeast. S. cerevisiae expressing SARS-CoV PLpro, growth rescue. Potency, µM (series often up to 32.9 µM), most hits filed as activators. 330,000 compounds, 0.19% hits. AID 485353; further: nearly all actives have a fitted effect of over 55% in size
# LmPK inhibitor – inhibitors of Leishmania mexicana pyruvate kinase; 290,000 compounds, 0.37% hits; purified LmPK, Kinase-Glo ATP luminescence, 1 h; Q27686; Potency, µM (doses to about 57.5 µM), usual class: inhibitors; AID 1721; active means well fitted curve in the direction sought with a large enough effect; inconclusive means small, poorly fitted or top-dose-only effect, or another doubt; inactive means no such curve, though single readings can be large; an effect the other way counts as inactive or inconclusive
# Target sequence (Q27686 whole entry, looked up): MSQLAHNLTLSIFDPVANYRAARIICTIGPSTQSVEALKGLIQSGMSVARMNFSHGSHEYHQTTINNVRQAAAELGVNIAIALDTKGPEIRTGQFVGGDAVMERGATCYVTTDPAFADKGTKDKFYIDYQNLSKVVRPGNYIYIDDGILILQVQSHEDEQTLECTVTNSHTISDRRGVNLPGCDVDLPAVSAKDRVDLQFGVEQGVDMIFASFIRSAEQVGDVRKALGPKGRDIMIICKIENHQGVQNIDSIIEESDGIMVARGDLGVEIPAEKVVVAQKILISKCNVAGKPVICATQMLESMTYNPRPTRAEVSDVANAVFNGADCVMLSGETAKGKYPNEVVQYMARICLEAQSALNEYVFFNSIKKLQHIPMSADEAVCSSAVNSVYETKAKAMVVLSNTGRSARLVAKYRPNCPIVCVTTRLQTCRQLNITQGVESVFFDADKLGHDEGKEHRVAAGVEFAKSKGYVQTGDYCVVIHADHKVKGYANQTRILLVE
#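 Kinase-Glo luminescence read after 1 h RT reaction of 0.1 nM LmPK with 0.5 mM PEP and 0.1 mM ADP. Activity scaled between uninhibited and enzyme-free controls.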
# NS1 inh – inhibitors of influenza NS1 protein function; Potency, µM (highest dose often 46.1 µM); 270,000 compounds, 0.4% hits; further: actives are rising curves; nearly all actives have a fitted effect of over 50% in size
#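 Compounds were scored for reversing the slow growth caused by influenza A NS1 in S. cerevisiae, measured by optical density at 600 nm. Assay medium contained 2% galactose at pH 6.0; NS1-free yeast of the same strain were the positive control.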
# Shiga toxin inh – blocks Shiga toxin action in Vero cells. Vero cells, Shiga toxin protein synthesis inhibition reporter. inhibition, % at 38.7 µM. 290,000 compounds, 9.2% hits. AID 2315; in the data active means inhibition mostly above about 28%, no sharp cut-off; inactive means mostly below about 43%
# A number is an active result; – = inactive; ? = inconclusive; · = no result shown; ! = not active in a repeat; [ ] = remark or other dose. Many of the other results were omitted from the sample, so hits are more common in it than they were. Unless noted, the call rests on the fitted dose curve.
SMILES,Tb PYK inh,Cycloheximide cs,SARS PLP yeast,LmPK inhibitor,NS1 inh,Shiga toxin inh
COc1ccc(-c2nc3c(c4c2C[C@H](c2ccccc2)OC4)CN(C(=O)c2cc(I)ccc2F)CC3)c(C)c1,·,·,·,–[11.5 µM],·,·
O=C(NCc1cccs1)c1cnc(Cl)c(Cl)c1,–,29.9,–,–,·,45.0
CC[C@H](C)[C@H](NC(=O)CNC(=O)[C@H](CCCNC(=N)N)NC(=O)CNC(=O)[C@@H](NC(=O)[C@H](Cc1ccc(O)cc1)NC(=O)[C@H](Cc1c[nH]c2ccccc12)NC(=O)[C@H](C)NC(=O)[C@@H]1CCCN1C(=O)[C@H](CC(N)=O)NC(=O)[C@@H](NC(=O)[C@H](CC(=O)O)NC(=O)[C@@H]1CCCN1C(=O)[C@@H](N)[C@@H](C)O)[C@@H](C)CC)[C@@H](C)O)C(=O)N[C@@H](CCCNC(=N)N)C(=O)N1CCC[C@H]1C(=O)N[C@H](C(=O)NCC(=O)N[C@@H](CCCNC(=N)N)C(=O)N[C@@H](Cc1ccccc1)C(N)=O)C(C)C,·,–,·,·,·,–
COc1cc(CNCCO)ccc1OCCc1ccccc1,–,13,–,–,–,–
Cc1cccc(C(=O)Nc2cccc(Br)c2)c1[N+](=O)[O-],–,9.3,–,–,–,–
NS(=O)(=O)c1ccc(N=NN2CCCCC2)cc1,–,52.3,–,–,–,56.4
O=C(CCC(=O)Nc1ccccc1)N/N=C/C=C/c1ccccc1,–,10.0,–,–,–,–
COCCCNC(=O)C[C@H]1C[C@H](C(=O)N2CCOCC2)[C@@]2(CCC3CCCC3)c3[nH]c4ccc(Cl)cc4c3CCN2C1=O,–,·,–,·,·,·
Cc1ccc2c(COC(=O)c3ccccc3F)cc(=O)oc2c1,–,27,–,–,–,128
Cc1ccccc1C(=O)NC1(C(F)(F)F)N=C(c2ccccc2)N(Cc2ccccc2)C1=O (centres undefined),–,·,·,·,·,·
COc1ccc2oc(=O)c(C(=O)NCc3ccccc3)cc2c1,–,–,–,–,–,–
CCc1sc(C(=O)N2CCc3cc(OC)c(OC)cc3C2CC(=O)O)cc1C (centres undefined),–,·,–,·,·,·
Cc1nnc(SCC(=O)c2cc(C)n(-c3ccc4c(c3)OCO4)c2C)s1,–,18.0,–,–,–,35.8
Cc1ccc(-c2nnc(N3CCOCC3)c3ccccc23)cc1S(N)(=O)=O,–,·,·,·,·,·
N/C(=N\OC(=O)c1cccc(Br)c1)c1ccc([N+](=O)[O-])cc1,–,–,–,–,–,–
CCC(Sc1nc(C)cc(=O)[nH]1)C(=O)Nc1nc2c(s1)CCCC2 (centres undefined),–,15,–,–,–,42
Cc1cc(N2C(=O)C(O)=C(C(=O)c3cc4ccccc4o3)C2c2ccc(Br)cc2)no1 (centres undefined),–,42.2,–,–,–,–
COc1ccc2nc(/N=C(\N)NC(=O)N3c4ccccc4Sc4ccccc43)nc(C)c2c1,–,–,–,–,?,–
CC(=O)c1ccc(NC(=O)c2cc3ccccc3o2)cc1,–,35.1,–,–,–,·
COc1ccc(CC(=O)OCC(=O)Nc2ccc(F)cc2)cc1,–,·,–,·,·,·
O=C(Nc1ccc(Cl)c(Cl)c1)N1CCC(c2ccccc2)C1 (centres undefined),–,·,·,·,·,·
COc1ccc(CNC(=O)c2cc(-c3cccs3)on2)cc1,–,19,–,–,–,–
N#CC(=Nc1ccccc1)c1ccccc1,–,·,·,·,·,·
Cc1nc2sc(-c3ccccc3)cc2c(=O)[nH]1,–,19,–,?,–,–
Cn1c(COc2ccccc2)nc2ccccc21,–,32,–,–,–,67
SMILES,Tb PYK inh,Cycloheximide cs,SARS PLP yeast,LmPK inhibitor,NS1 inh,Shiga toxin inh
Cc1ccc2nc(NC(=O)CN3C(=O)C4CC=CCC4C3=O)sc2c1 (centres undefined),–,13.6,–,–,·,–
Nn1c(SCc2c(F)cccc2F)nnc1-c1ccccn1,–,32,–,–,–,90
COc1ccc(NC(=O)c2oc3ccccc3c2C)c(OC)c1,–,16,–,–,–,46
O=C(CC1CCCC1)Nc1nc2ccccc2[nH]1,–,28,–,–,–,–
COc1ccc(-c2ccc(SC)nn2)cc1,?,–,–,14.1µM,·,–
COc1ccc(OC)c(NC(=O)CSc2nc(=O)n(CCN(C)C)c3c2CCC3)c1,–,·,·,·,·,·
CCOC(=O)/C(=N\Nc1ncnc2ccccc12)c1ccc(C)cc1,–,18.0,–,–,–,–
CC(=O)c1ccc(N2CCN(C(=O)CNS(=O)(=O)c3ccc4c(c3)OCCCO4)CC2)c(F)c1,–,·,–,·,·,·
COc1ccc(Cc2nc(-c3ccncc3)no2)cc1,–,37,–,–,–,85
CCOC(=O)C1(C)CCN1C(=O)c1ccccc1 (centres undefined),–,·,·,·,·,·
Cc1cccc(-n2nc3c(c2NC(=O)c2ccc4c(c2)OCO4)CS(=O)(=O)C3)c1C,–,–,–,–,–,–
Cc1nc(CC(=O)NNS(=O)(=O)c2cccc(Cl)c2Cl)cs1,–,·,–,·,·,·
Fc1ccc(NCc2n[nH]c(=S)n2Cc2ccccc2)cc1,7.08µM,–,–,?,·,–
Cc1nc2[nH]c(=O)n(O)c(=O)c2s1,–,·,·,·,·,·
COc1cccc(C(=O)N=c2sc3cc(S(C)(=O)=O)ccc3n2C)c1,–,28,–,–,–,80
COC(=O)c1ccccc1NN=Nc1ccccc1[N+](=O)[O-],–,·,·,·,·,·
COc1ccc(C2c3[nH]c4ccccc4c3CCN2Cc2ccoc2)c(F)c1 (centres undefined),–,–,–,–,–,–
COc1ccc(CNC(=O)Cn2nnc(-c3ccc(NC(=O)C4CCCCC4)cc3)n2)cc1,–,21,–,–,–,–
CC1CC2C3CCC4=CC(=O)C=CC4(C)[C@@]3(F)C(O)CC2(C)[C@@]1(O)C(=O)CCl (some centres undefined),–,·,·,·,·,·
CCOc1ccc2c(c1)c(=O)c(C(=O)c1ccc(CC)cc1)cn2CC(=O)Nc1ccccc1C,–,·,·,·,·,·
COc1cc(/C=N/NC(=O)c2cccs2)ccc1OCc1ccccc1,·,28.4,–,–,–,52.8
Cc1cnc(C(=O)Nc2ccc(C(C)C)cc2)cn1,–,46,–,–,·,134
CCc1cc2c(=O)n(-c3ccc(Br)cc3)cnc2s1,–,16,–,–,–,–
COc1ccccc1N1CCN(/N=C/C=C\c2ccco2)CC1,–,41.3,–,–,–,53.3
CC(=O)CCS(=O)(=O)c1ccc(Oc2ccc(S(=O)(=O)CCC(C)=O)cc2)cc1,–,17,–,–,–,23
SMILES,Tb PYK inh,Cycloheximide cs,SARS PLP yeast,LmPK inhibitor,NS1 inh,Shiga toxin inh
O/N=C/c1ccnc(SCc2ccccc2)n1,–,31,–,–,–,64
COc1ccc(NC(=O)NC2CCCCCCC2)c(OC)c1,–,30,–,–,–,45
COc1ccc(Cc2nnc(NS(=O)(=O)c3ccccc3)s2)cc1,–,–,–,–,–,–
COc1ccc(C2/C=C\CN(C(=O)c3ccc(C)cc3)CC(=O)N2Cc2ccc(F)cc2)cc1 (centres undefined),–,82.0!,–,–,–,163.3!
CCN(CC)C(=O)Cn1c(=O)n(CCCCCC(=O)NCc2ccc(C)cc2)c(=O)c2sccc21,–,·,·,·,·,·
CC1CCCN(c2ccc(C(=O)Nc3cccnc3)cc2[N+](=O)[O-])C1 (centres undefined),–,–,–,–,·,48.1
COc1cc(OC)nc(Nc2nc(C(N)Cc3ccc(F)cc3)cs2)n1 (centres undefined),–,·,·,·,·,·
COc1cc(OC)c(OC)cc1/C=N/n1c(C)nc2ccccc2c1=O,–,–,–,–,–,–
Cn1cc(C(=O)C(=O)N2CCCCC2)c2ccccc21,–,·,·,·,·,·
O=C(NCC1CCCO1)c1ccc(/C=N/O)nc1 (centres undefined),?,–,–,–,–,–
O=C(CCC(=O)N1CCN(c2ccccn2)CC1)c1ccc(Cl)s1,–,·,–,·,·,·
O=C(N/N=C/c1ccc(Cl)c([N+](=O)[O-])c1)c1ccc2c(c1)OCCO2,–,·,·,·,·,·
